From PubChem BioAssay (NCI)
Compounds without any hit were thinned out: in the full panel of roughly 79,000, 15% have a hit. A number with no mark means an inactive call. Calls of active or inactive are those of the source. Cut-off read from the data, not from the text of the source: active = growth inhibition above about 70%; inactive = the rest.

assay: NCI Yeast Anticancer Drug Screen. Data for the cln2 rad14 strain (AID 165);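 note: 0% = growth equal to vehicle treated cultures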; conditions: S. cerevisiae cln2 rad14 strain, at 50.0 µM, active compounds read high
In short: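 Growth of compound-exposed yeast (cln2 rad14 genotype) measured and expressed as inhibition relative to vehicle.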

| SMILES | growth inhibition |
| --- | --- |
| N#CC(Cl)(Cl)CCl | 47% |
| O=C(Cc1c2ccccc2cc2c1ccc1ccccc12)N(CCCl)CCCl | 94.3% (active) |
| CC[C@@]1(O)C(=O)OCc2c1cc1n(c2=O)Cc2cc3c(OC)cccc3nc2-1 | 64% |
| CCOC(=O)NP(=O)(NNc1ccccc1)NNc1ccccc1 | 98.2% (active) |
| C=C1C(=O)O[C@@H]2C[C@@H](C)[C@@H]3C=CC(=O)[C@@]3(C)[C@@H](O)[C@H]12 | 22.1% |
| O=C(O)C(F)(F)F.[Ag] | 98.7% (active) |
| O=C(CBr)Nc1ccccc1 | 97.3% (active) |
| C1=C[N-]c2c3c(ccc2=C1)=CC=C[N-]3.C1=C[N-]c2c3c(ccc2=C1)=CC=C[N-]3.F[P-](F)(F)(F)(F)F.[Cu+2] | 98.8% (active) |
| O=[N+]([O-])/C=C/c1ccccc1Cl | 92.2% (active) |
| CCOP(=S)(OCC)SSSP(=S)(OCC)OCC | 65.8% |
| CCOC(=O)c1ccc(N=Cc2ccc(N(CCCl)CCCl)cc2C)cc1 | 5.3% |
| COc1ccc2c(c1)CCC(N1CCCC(=O)C1)C2 (stereo not given) | 17.4% |
| CCCCCCC(=O)[O][Hg][c]1ccccc1 | 99% (active) |
| CCC[CH2][Sn]1([CH2]CCC)[O]C(=O)c2cccnc2[S]1 | 62.5% |
| C[AsH](C)CC[AsH](C)C.C[AsH](C)CC[AsH](C)C.C[AsH](C)CC[AsH](C)C.[Ni] | 93.5% (active) |
| O=c1[nH]c2ccccc2n1C1CCN(CCCC(c2ccc(F)cc2)c2ccc(F)cc2)CC1 | -24% |
| O=[C-]c1ccccc1[C-]=O.[Pd+2].c1ccc([PH+](c2ccccc2)c2ccccc2)cc1.c1ccc([PH+](c2ccccc2)c2ccccc2)cc1 | -0.7% |
| c1ccc(C(c2ccccc2)c2cccnc2)cc1 | 88.9% (active) |
| C#CC[As+](c1ccccc1)(c1ccccc1)c1ccccc1 | 88.8% (active) |
| CC[CH2][Pb]([CH2]CC)([CH2]CC)[O]C(C)=O | 91.3% (active) |
| CC[PH+](CC)CC.[Cl][Au] | 90.8% (active) |
| CN(C)[PH+](N(C)C)N(C)C.CN(C)[PH+](N(C)C)N(C)C.[C-]#[O+].[C-]#[O+].[C-]#[O+].[C-]#[O+].[C-]#[O+].[C-]#[O+].[Co].[Co].[Hg] | 99.2% (active) |
| CC1=C(N2CC2)C(=O)c2nc3n(c2C1=O)CCC3OC(=O)CCl (stereo not given) | 57.9% |
| [N-]=[N+]=Nc1c([N+](=O)[O-])c(=O)n2c3c(cccc13)CCC2 | 90.6% (active) |
| CCC[CH2][Sn]1([CH2]CCC)[O]CC(CN2CCCCC2)[O]1 (stereo not given) | 78.5% (active) |
